Only some compounds are listed: those with a hit (about 32% of all), similar ones and a draw of the others.
CYP2C9 activ: CYP2C9 (human) activation; P11712; recombinant CYP2C9, luciferin-H conversion, luminescence; active compounds read high; factor 1 = untreated enzyme, 0 = blocked; activation factor at 5 µM; 96,000 tested, 1.4% active; AID 1024;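 active = activation factor of 2 or more for CYP2C9 at a 5 µM dose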;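 also: 0 = sulfaphenazole-blocked wells and 1 = vehicle-only wells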
Target sequence (P11712 whole entry, looked up): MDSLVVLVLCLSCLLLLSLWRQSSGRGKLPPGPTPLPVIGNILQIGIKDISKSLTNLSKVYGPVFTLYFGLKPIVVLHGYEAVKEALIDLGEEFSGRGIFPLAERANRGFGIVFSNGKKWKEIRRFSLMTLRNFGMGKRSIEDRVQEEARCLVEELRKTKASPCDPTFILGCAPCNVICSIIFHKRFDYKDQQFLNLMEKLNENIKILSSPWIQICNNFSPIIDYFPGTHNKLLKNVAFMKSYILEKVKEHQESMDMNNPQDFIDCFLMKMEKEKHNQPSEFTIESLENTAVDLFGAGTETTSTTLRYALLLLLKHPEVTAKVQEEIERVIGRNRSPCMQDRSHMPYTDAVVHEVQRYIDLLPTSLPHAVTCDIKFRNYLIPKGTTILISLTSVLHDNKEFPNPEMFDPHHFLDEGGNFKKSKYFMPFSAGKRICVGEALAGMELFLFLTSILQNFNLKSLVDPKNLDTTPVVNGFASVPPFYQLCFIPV
PostGolgi yeast: growth inhibition of a yeast mutant, post-Golgi transport screen. inhibition, % at 10 µM. 98,000 tested, 0.9% active. post-Golgi transport phenotypic cell assay;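 also: yeast cells grown in 1536-well plates; yeast grown about 18 h at 30C before absorbance read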
CYP2C19 activ: activators of human cytochrome P450 2C19. P33261. recombinant CYP2C19, luciferin-H EGE luminescence; active compounds read high; 0 = fully inhibited enzyme, 1 = untreated enzyme. activation factor at 5 µM. 96,000 tested, under 10 active. AID 1025;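 active = activation factor of at least 2 at 5 µM in the primary screen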;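 also: 0 = wells with 2.5 mM tranylcypromine and 1 = vehicle-only wells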
PostGolgi ctrl: growth of the yeast control strain, post-Golgi counter-screen | efflux-deficient yeast background strain, growth absorbance A615, 16 h | inhibition, % at 10 µM | 98,000 tested, 5% active
CYP2C9 inhib: inhibitors of human CYP2C9 | P11712 | CYP2C9 Supersomes, luciferin-H conversion, luminescence | AID 777 | inhibition, % at 5 µM | 96,000 tested, 20% active;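 active = blocking of liver enzyme CYP2C9 beyond about 50% at 5 µM, limit read from the data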
CYP2C19 inh: blocks human cytochrome P450 2C19 | CYP2C19 Supersomes, luciferin-H EGE luminescence, 30 min | 96,000 tested, 21% active | inhibition, % at 5 µM;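 active = CYP2C19 inhibition above a set limit at 5 µM in the primary screen, cut at about 50% in these data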;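 also: plate controls were negative control wells for no effect and 2.5 mM tranylcypromine positive control for full effect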
* hit, by the source's call; . = not tested or not shown. Rule as the data show it, unless noted: active = inhibition above about 30%; inactive = the rest.

SMILES	CYP2C9 activ	PostGolgi yeast	CYP2C19 activ	PostGolgi ctrl	CYP2C9 inhib	CYP2C19 inh
Nc1nc(CSCc2ccccc2)nc(N2CCOCC2)n1	0.7	15	0.1	7	33	92*
N#Cc1ccc(CSc2nnc(Cc3cccs3)n2Cc2ccco2)cc1	0.3	21	0.1	5	66*	93*
CCOC(=O)C(/C=N/c1cc(C)nn1-c1ccccc1)=C(\C)O	0.3	-2	0.4	3	70*	59*
CSc1cccc(NC(=O)C2CCCN(S(=O)(=O)c3cnc[nH]3)C2)c1 (centres undefined)	0.1	-3	0	19	93*	98*
Cc1ccc(S(=O)(=O)NC(c2ccccc2)C(C)C(=O)n2nc(C)cc2C)cc1 (centres undefined)	0.5	-5	0	9	50	100*
CCCS(=O)(=O)N1CCCC(C(=O)NCCN(CC)c2ccccc2)C1 (centres undefined)	1.4	6	0.9	7	-43	9
Nc1cccnc1Sc1ccc(Cl)cc1	.	-7	.	-1	.	.
COc1ccc(C)cc1NC(=S)NNC(=O)c1ccccc1Cl	1	-4	0.4	10	-3	61*
CCOC(=O)C1CCCN(c2c(NCCCN(C)Cc3ccccc3)c(=O)c2=O)C1 (centres undefined)	1	-3	1	6	-3	3
Cc1cc(C)n(-c2ccc(C(=O)OC(C)C)cc2)n1	0.9	-6	0.9	0	12	13
Cc1ccc(O)c(CNc2ccccn2)c1	0.7	4	0.3	4	33	67*
COc1cc(NC(=O)C(C)C)ccc1NC(=O)c1ccco1	0.4	0	0.9	6	64*	14
Cn1c(=O)[nH]c(=O)c2c1ncn2CCCc1ccccc1	.	6	.	3	.	.
O=c1c2c3c(sc2nc2n1CCC2)CCC3	0.9	0	1	4	12	-3
Cc1cc2n(n1)C(c1cn(-c3ccccc3)nc1C)Nc1ccccc1-2 (centres undefined)	0.6	-3	0.8	14	42	20
CO/N=C/NC(=O)NOCc1ncc(C(F)(F)F)cc1Cl	1.2	-26	0.6	-1	-18	39
CC(C(=O)Nc1ccccc1Sc1ccccc1)N(c1ccccc1)S(C)(=O)=O (centres undefined)	0.5	-4	0.6	23	54*	41
O=S(=O)(Nc1nc2ccccc2nc1N1CCN(c2ccccc2F)CC1)c1ccc(Cl)cc1	0	-10	0.7	7	100*	29
CCOC(=O)c1c(NC(=O)c2ccco2)sc2c1CCCCC2	0.2	0	0.6	20	78*	38
COc1cc2oc3ccccc3c2cc1N(CC(=O)N(C)C)S(=O)(=O)c1ccc(C)cc1	0.4	-3	0.5	16	63*	45
O=C(NCc1ccc2c(c1)OCO2)c1cc2n(n1)C(C(F)(F)F)CC(c1ccc3c(c1)OCO3)N2 (centres undefined)	1.1	-2	1.2	-4	-8	-17
CN1/C(=C\C(=O)COC(=O)Cn2nnc(-c3ccccc3)n2)C(C)(C)c2ccccc21	0.3	-7	0.9	3	74*	12
Cc1ccccc1C1=NC(c2ccc(F)cc2F)ON1 (centres undefined)	1.2	-3	0.5	-1	-17	50
COc1ccccc1NC(=S)N(CCc1c(C)[nH]c2ccccc12)Cc1cccs1	0.6	-6	0.4	23	36	58*
O=C(Cn1nnc(-c2ccccc2)n1)NCc1cccs1	1	-3	0.3	4	3	72*
SMILES	CYP2C9 activ	PostGolgi yeast	CYP2C19 activ	PostGolgi ctrl	CYP2C9 inhib	CYP2C19 inh
NC(=O)c1nn(-c2ccccc2)c(=O)cc1O	1.1	-5	1.1	-1	-6	-8
CSc1nc2sc3c(c2c2nnnn12)CCC3	0.9	.	0.4	.	11	62*
Cc1ccc(N=Cc2cc(C)n(C3CCCC3)c2C)cc1	1	0	0.9	5	1	6
O=S(=O)(N1CCOCC1)n1c(Cc2ccccc2)nc2ccccc21	0.5	-6	0.3	8	49	75*
Cn1c(=O)cc(SCC(=O)N2CCCC2)c2ccc(Cl)cc21	1	-2	0.7	0	-4	30
CCOC(=O)c1c(NC(=O)OC)sc(C(=O)N(C)C)c1C	0.5	21	0.8	11	54*	24
CCn1c(SCC(=O)c2cc(OC)ccc2OC)nc2c1c(=O)n(C)c(=O)n2C	0.8	.	0.9	.	25	11
Cc1nnc2n(-c3ccccc3)c(=O)c3c4c(sc3n12)COC(C)(C)C4	1.1	0	1.1	8	-12	-7
CCn1c2ccc(/C(C)=N\O)cc2c2cc(/C(C)=N\O)ccc21	1.2	-2	1.2	1	-23	-18
COCC(=O)NCCc1nc2ccccc2[nH]1	0.9	19	1	-5	5	0
O=C(CCC(=O)c1cccs1)OCC(=O)N1CCN(S(=O)(=O)c2ccccc2)CC1	0.9	3	1	4	13	1
O=C(Cn1c(=O)sc2ccccc21)Nc1ccccc1	0.4	5	0.6	3	60*	43
CN(c1ccc(C(=O)O)cc1)S(=O)(=O)c1ccc(Cl)cc1	1.1	-8	1.1	4	-8	-7
CCC(c1nnnn1CCc1ccccc1)N1CCN(C(=O)c2ccco2)CC1 (centres undefined)	0.9	9	0.9	22	12	6
O=C(CSc1nnnn1-c1ccc(O)cc1)Nc1ccc(N2CCOCC2)c(Cl)c1	1.7	0	1.1	0	-74	-11
CCn1c(SCC(=O)N2CCN(c3ccccc3)CC2)nnc1-c1c[nH]c2ccccc12	1.1	1	0.4	0	-11	64*
COc1cc(/C=C(\C#N)C(=O)NCC2CCCO2)c([N+](=O)[O-])cc1OC (centres undefined)	1.7	25	0.9	28	-70	11
Cc1cc(-c2ccccc2)nc2[n+]1CCN2C	0.9	-30	1	4	10	-3
CCOC(=O)c1nn(-c2ccc(F)cc2)c(C)c1C(C)=O	0.8	2	0	23	19	99*
N#Cc1c(NCCCO)nc(NCc2ccccc2)c2c1CCN(Cc1ccccc1)C2	0	0	0.6	20	100*	44
CCN1C(=O)c2c(C)nc3ccccc3c2C1=O	0.6	-2	0.4	0	36	58*
CCn1c(COc2ccccc2OC)nnc1SCC#N	1.8	-5	0.8	0	-75	16
CCn1c(C(Cc2ccccc2)NC(=O)COC)nc2ccccc21 (centres undefined)	0.8	4	0.2	17	22	81*

From PubChem BioAssay
